The values that follow come from PubChem BioAssay (EPA / NIEHS).

The source made the active and inactive calls. How the source made its calls: active means hit-call score of the fitted dose curve at least 0.9, where 1 is the maximum; inactive means score below 0.9.

What all share (settings): mRNA level, 48 h; actives raise or lower the signal
Read-out in assay [1]: Cytochrome P450 2C19 (Homo sapiens) (UniProt P33261)
Briefly: LTEA_HepaRG_CYP2C19: Life Technologies and Expression Analysis (LTEA) Assay for CYP2C19 using HepaRG (AID 2283482). The method in brief: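 Transcript levels of CYP2C19 were quantified by qRT-PCR after HepaRG cells were treated for 48 hours with test chemicals up to 100 uM (eight half-log concentrations, 0.5% DMSO vehicle). Gain or loss of signal was fitted relative to DMSO.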

Read-out in a further assay: CYP2C8 (gene 1558)
Briefly: LTEA_HepaRG_CYP2C8: Life Technologies and Expression Analysis (LTEA) Assay for CYP2C8 using HepaRG (AID 2283483). The method in brief:
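HepaRG (human liver line), 48 h chemical exposure, 8-pt half-log series from 100 uM, 0.5% DMSO vehicle. Readout: CYP2C8 transcript by qRT-PCR, housekeeping-normalized. Bidirectional fit vs DMSO baseline.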

Read-out in the next assay: CYP2C9 (gene 1559)
Briefly: LTEA_HepaRG_CYP2C9: Life Technologies and Expression Analysis (LTEA) Assay for CYP2C9 using HepaRG (AID 2283484). The method in brief:
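HepaRG, 48 h dosing, 8-pt half-log series, top 100 uM, 0.5% DMSO vehicle. Read-out: CYP2C9 transcript by TaqMan qRT-PCR, housekeeping-normalized (ACTB/GAPDH/POLR2A). Gain or loss fitted vs DMSO baseline.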

Read-out in the next assay: CYP2E1 (gene 1571)
Briefly: LTEA_HepaRG_CYP2E1: Life Technologies and Expression Analysis (LTEA) Assay for CYP2E1 using HepaRG (AID 2283485). Put shortly:
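Readout is qRT-PCR of CYP2E1 mRNA, normalized to three housekeeping genes and fitted bidirectionally against 0.5% DMSO. HepaRG cells were dosed 48 h at eight concentrations, highest 100 uM with half-log dilutions.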

Read-out in a further assay: CYP4A11 (gene 1579)
Briefly: LTEA_HepaRG_CYP4A11: Life Technologies and Expression Analysis (LTEA) Assay for CYP4A11 using HepaRG (AID 2283486). Put shortly: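 HepaRG, 48 h chem exposure, 8 conc (100 uM top, half-log), 0.5% DMSO vehicle; qRT-PCR readout, housekeeping-gene normalized; bidirectional curve fit vs DMSO baseline.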

Read-out in assay [2]: Cytochrome P450 3A4 (Homo sapiens) (UniProt P08684)
Briefly: LTEA_HepaRG_CYP3A4: Life Technologies and Expression Analysis (LTEA) Assay for CYP3A4 using HepaRG (AID 2283487). Put shortly:
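Differentiated HepaRG cells, plated 48 h, then dosed 48 h in serum-free induction medium with 0.5% DMSO, 8 half-log concentrations up to 100 uM, duplicate. CYP3A4 mRNA by qRT-PCR, normalized to ACTB/GAPDH/POLR2A; bidirectional fit versus DMSO.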

Read-out in assay [3]: DNA damage-inducible transcript 3 (DDIT3), DDIT3 (gene 1649)
Kind of assay: LTEA_HepaRG_DDIT3: Life Technologies and Expression Analysis (LTEA) Assay for DNA damage-inducible transcript 3 (DDIT3) using HepaRG (AID 2283488). The method in brief:
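Cells are human HepaRG liver cells treated for 48 h with eight half-log concentrations up to 100 uM in 0.5% DMSO. Transcript levels come from qRT-PCR normalized to three housekeeping genes, with activity fitted in both directions relative to vehicle.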

Read-out in assay [4]: Pro-epidermal growth factor (Homo sapiens) (UniProt P01133)
Briefly: LTEA_HepaRG_EGF: Life Technologies and Expression Analysis (LTEA) Assay for Epidermal growth factor (EGF) using HepaRG (AID 2283489). The method in brief: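 HepaRG, 48 h dosing, 100 uM top, half-log x8, 0.5% DMSO. Readout: TaqMan qRT-PCR (Fluidigm array), housekeeping-normalized. Gain or loss of signal fit vs DMSO.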

Read-out in assay [5]: Early growth response protein 1 (EGR1) transcription factor, EGR1 (gene 1958)
Kind of assay: LTEA_HepaRG_EGR1: Life Technologies and Expression Analysis (LTEA) Assay for Early growth response protein 1 (EGR1) transcription factor using HepaRG (AID 2283490). Put shortly:
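HepaRG, 48 h exposure, 8-pt half-log series from 100 uM, 0.5% DMSO vehicle; EGR1 transcript by TaqMan qRT-PCR (Fluidigm array), housekeeping-normalized; bidirectional fit relative to DMSO baseline.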

Read-out in assay [6]: Ezrin (EZR), EZR (gene 7430)
Kind of assay: LTEA_HepaRG_EZR: Life Technologies and Expression Analysis (LTEA) Assay for Ezrin (EZR) using HepaRG (AID 2283491). The method in brief:
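EZR transcript levels came from Fluidigm qRT-PCR and were normalized to three housekeeping genes after 48 h chemical exposure of HepaRG cells. Dosing used an 8-point half-log series with a 100 uM top concentration in 0.5% DMSO, tested in duplicate; both directions were fitted versus vehicle.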

Read-out in assay [7]: Cytochrome P450 3A7 (Homo sapiens) (UniProt P24462)
Kind of assay: LTEA_HepaRG_CYP3A7: Life Technologies and Expression Analysis (LTEA) Assay for CYP3A7 using HepaRG (AID 2283492). Put shortly:
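Human HepaRG liver cells, 48 h post-plating, switched to serum-free induction medium and exposed in duplicate for 48 h. Dosing: 100 uM top, half-log dilutions, 8 points, 0.5% DMSO vehicle. Read-out: CYP3A7 mRNA, gain or loss fitted against DMSO baseline.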

Read-out in a further assay: CYP3A5 (gene 1577)
Briefly: LTEA_HepaRG_CYP3A5: Life Technologies and Expression Analysis (LTEA) Assay for CYP3A5 using HepaRG (AID 2283493). The method in brief:
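Human HepaRG hepatic cells receive 48 h chemical treatment at eight concentrations (half-log steps from 100 uM) in 0.5% DMSO. Expression of CYP3A5 is quantified by Fluidigm qRT-PCR and normalized to three reference genes.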

Read-out in assay [8]: Fatty Acid-Binding Protein 1 (FABP1), FABP1 (gene 2168)
Briefly: LTEA_HepaRG_FABP1: Life Technologies and Expression Analysis (LTEA) Assay for Fatty Acid-Binding Protein 1 (FABP1) using HepaRG (AID 2283494). Put shortly: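 qRT-PCR readout of FABP1 transcript (normalized to three housekeeping genes) after 48 h chemical exposure of HepaRG cells; eight concentrations, half-log steps, max 100 uM, 0.5% DMSO vehicle; gain or loss fitted relative to DMSO baseline.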

Read-out in assay [9]: Cytochrome P450 4A22 (Homo sapiens) (UniProt Q5TCH4)
Kind of assay: LTEA_HepaRG_CYP4A22: Life Technologies and Expression Analysis (LTEA) Assay for Cytochrome P450 4A22 (CYP4A22) using HepaRG (AID 2283495). The method in brief:
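Readout is CYP4A22 transcript induction or loss, quantified by qRT-PCR and normalized to ACTB, GAPDH and POLR2A. Human HepaRG cells receive test chemicals for 48 h at eight half-log concentrations from 100 uM in 0.5% DMSO.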

Read-out in assay [10]: Cytochrome P450 7A1 (Homo sapiens) (UniProt P22680)
Kind of assay: LTEA_HepaRG_CYP7A1: Life Technologies and Expression Analysis (LTEA) Assay for Cytochrome P450 7A1 (CYP7A1) using HepaRG (AID 2283496). The method in brief:
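HepaRG, 48 h exposure, 8-pt half-log series from 100 uM, 0.5% DMSO vehicle, duplicates. Readout: TaqMan qRT-PCR mRNA vs three housekeeping genes; bidirectional curve fit against DMSO baseline.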

Read-out in assay [11]: Glutathione S-Transferase (GSTA2), GSTA2 (gene 2939)
Kind of assay: LTEA_HepaRG_GSTA2: Life Technologies and Expression Analysis (LTEA) Assay for Glutathione S-Transferase (GSTA2) using HepaRG (AID 2283497). Put shortly:
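qRT-PCR readout of GSTA2 transcript, normalized to three housekeeping genes, fitted bidirectionally against 0.5% DMSO baseline. Differentiated HepaRG cells received compound for 48 h at 8 concentrations (top 100 uM, half-log steps).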

Read-out in assay [12]: Glutamate-cysteine ligase catalytic (GCLC), GCLC (gene 2729)
Kind of assay: LTEA_HepaRG_GCLC: Life Technologies and Expression Analysis (LTEA) Assay for Glutamate-cysteine ligase catalytic (GCLC) using HepaRG (AID 2283498). Put shortly:
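HepaRG, 48 h exposure, 8-pt half-log series from 100 uM, 0.5% DMSO vehicle; TaqMan qRT-PCR for GCLC mRNA, housekeeping-normalized; bidirectional curve fit vs DMSO baseline.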

Read-out in assay [13]: growth arrest and DNA damage 45 (GADD45G), GADD45G (gene 10912)
Briefly: LTEA_HepaRG_GADD45G: Life Technologies and Expression Analysis (LTEA) Assay for growth arrest and DNA damage 45 (GADD45G) using HepaRG (AID 2283499). Put shortly: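 Gain or loss of GADD45G mRNA, quantified by TaqMan qRT-PCR against three housekeeping genes, is fitted in both directions relative to 0.5% DMSO. Human HepaRG cultures receive test chemical for 48 h at up to 100 uM.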

Read-out in assay [14]: Glutamate-cysteine ligase regulatory (GCLM), GCLM (gene 2730)
Kind of assay: LTEA_HepaRG_GCLM: Life Technologies and Expression Analysis (LTEA) Assay for Glutamate-cysteine ligase regulatory (GCLM) using HepaRG (AID 2283500). The method in brief:
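Endpoint is GCLM transcript level by qRT-PCR, normalized to three housekeeping genes, after 48 h chemical exposure of human HepaRG cells (0.5% DMSO vehicle, top 100 uM, half-log dilutions). Fitting was bidirectional relative to DMSO.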

Read-out in assay [15]: Glutathione S-transferase M3 (GSTM3), GSTM3 (gene 2947)
Briefly: LTEA_HepaRG_GSTM3: Life Technologies and Expression Analysis (LTEA) Assay for Glutathione S-transferase M3 (GSTM3) using HepaRG (AID 2283501). The method in brief: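 HepaRG, plated 48 h, then serum-free induction medium; test chemical 48 h, duplicate; 100 uM top, half-log x8, 0.5% DMSO. Read-out: GSTM3 mRNA (TaqMan qRT-PCR, Fluidigm array). Bidirectional fit vs DMSO.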

Sequence of Cytochrome P450 3A4 (Homo sapiens) (P08684 whole entry, looked up): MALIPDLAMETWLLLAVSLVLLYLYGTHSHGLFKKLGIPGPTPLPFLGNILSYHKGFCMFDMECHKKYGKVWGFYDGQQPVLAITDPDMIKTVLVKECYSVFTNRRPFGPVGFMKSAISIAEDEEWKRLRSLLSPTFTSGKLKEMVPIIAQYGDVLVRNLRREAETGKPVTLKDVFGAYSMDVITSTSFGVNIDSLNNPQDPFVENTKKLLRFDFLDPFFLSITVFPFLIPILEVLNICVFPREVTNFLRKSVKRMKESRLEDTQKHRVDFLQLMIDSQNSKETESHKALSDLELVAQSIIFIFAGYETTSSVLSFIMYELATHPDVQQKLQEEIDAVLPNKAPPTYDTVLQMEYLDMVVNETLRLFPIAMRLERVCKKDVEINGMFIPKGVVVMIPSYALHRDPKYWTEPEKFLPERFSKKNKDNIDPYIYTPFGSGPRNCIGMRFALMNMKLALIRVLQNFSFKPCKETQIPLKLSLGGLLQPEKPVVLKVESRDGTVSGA
Sequence of Cytochrome P450 3A7 (Homo sapiens) (P24462 whole entry, looked up): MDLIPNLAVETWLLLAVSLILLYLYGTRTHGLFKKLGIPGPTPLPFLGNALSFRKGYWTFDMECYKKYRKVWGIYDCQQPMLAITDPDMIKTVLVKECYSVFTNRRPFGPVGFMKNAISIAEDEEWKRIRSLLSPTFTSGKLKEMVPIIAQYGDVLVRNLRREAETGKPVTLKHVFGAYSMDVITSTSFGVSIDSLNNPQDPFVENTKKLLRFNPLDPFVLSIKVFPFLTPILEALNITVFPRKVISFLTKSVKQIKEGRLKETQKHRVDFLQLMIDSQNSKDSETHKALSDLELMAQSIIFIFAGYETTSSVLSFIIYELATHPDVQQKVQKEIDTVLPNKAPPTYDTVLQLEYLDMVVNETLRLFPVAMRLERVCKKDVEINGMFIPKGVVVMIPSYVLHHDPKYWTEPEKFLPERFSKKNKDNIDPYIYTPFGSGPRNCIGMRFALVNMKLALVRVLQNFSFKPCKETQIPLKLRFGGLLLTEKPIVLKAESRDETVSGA
Sequence of Cytochrome P450 2C19 (Homo sapiens) (P33261 whole entry, looked up): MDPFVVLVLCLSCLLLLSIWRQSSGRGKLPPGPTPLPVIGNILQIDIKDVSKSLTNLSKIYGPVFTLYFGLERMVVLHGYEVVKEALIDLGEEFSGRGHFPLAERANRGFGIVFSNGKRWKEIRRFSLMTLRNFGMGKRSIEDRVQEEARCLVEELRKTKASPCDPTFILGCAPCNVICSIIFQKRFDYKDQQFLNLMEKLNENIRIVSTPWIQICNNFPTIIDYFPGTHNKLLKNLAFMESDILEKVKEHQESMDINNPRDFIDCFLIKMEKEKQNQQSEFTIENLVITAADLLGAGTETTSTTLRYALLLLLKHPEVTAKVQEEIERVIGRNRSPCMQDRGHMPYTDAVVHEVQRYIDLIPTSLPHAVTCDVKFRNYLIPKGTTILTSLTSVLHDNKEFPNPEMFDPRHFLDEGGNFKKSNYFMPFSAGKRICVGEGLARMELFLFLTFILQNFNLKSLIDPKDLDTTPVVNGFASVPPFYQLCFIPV

For the compound `S=C1NCCN1`, the outcome (in assay [1]; with CYP2C8 (gene 1558); with CYP2C9 (gene 1559); with CYP2E1 (gene 1571); with CYP4A11 (gene 1579); in [2]) was inactive. The outcome (in [3]; in [4]; in assay [5]; in assay [6]; in assay [7]; in the assay with CYP3A5 (gene 1577)) was inactive. Further, the call in assay [8], in assay [9], in assay [10], in [11], in assay [12] and in assay [13] was inactive. Moreover, the call in assay [14] and in assay [15] was inactive.

For the compound `CN(C)NC(=O)CCC(=O)O`, the compound was called inactive (with CYP2C8 (gene 1558); with CYP2C9 (gene 1559); with CYP2E1 (gene 1571); in the assay with CYP4A11 (gene 1579); in [2]; in [3]). In addition, the call (in [4]; in assay [5]; in assay [6]; in [7]; in the assay with CYP3A5 (gene 1577); in [8]) was inactive. Moreover, the compound was classed as inactive in assay [9], in assay [10], in assay [12], in [13], in assay [14] and in assay [15].

As to `Cc1nn(-c2cc(NS(C)(=O)=O)c(Cl)cc2Cl)c(=O)n1C(F)F`, the AC50 in assay [1] was 6.21 µM (active); in the assay with CYP2E1 (gene 1571), 12.8 µM (active); in assay [2], 3.03 µM (active); in [7], 7.34 µM (active). In addition, the compound was called inactive (in the assay with CYP2C8 (gene 1558); in the assay with CYP4A11 (gene 1579); in assay [3]; in assay [4]; in assay [5]; in assay [6]). For the same compound, the result (in the assay with CYP3A5 (gene 1577); in [8]; in assay [9]; in [10]; in [12]; in assay [13]) was inactive. In addition, the compound was called inactive in assay [14] and in [15].

What is called AC50 is the concentration giving half of the maximal activity seen.
